# Results as given in PubChem BioAssay (NCI).
# About 83,000 compounds went through this panel and 20% of them were active in at least one assay; those are over-represented in the sample as a whole.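 A percent growth of 40 corresponds to 60% growth inhibition; 0 means no net growth; -100 means all cells died. Active threshold: below 10.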 Active and inactive are the calls of the source.
# System: PC-3 prostate
# Experiment: NCI-60 one-dose screen, 48 h (100 = growth as untreated, 0 = no growth, -100 = all killed)
# Conditions: 10 µM unless noted
row,Structure (SMILES),growth
1,COc1ccc(C/C(=C(\C)c2ccc(OCCN3CCCC3)cc2)c2ccc(OCCN3CCCC3)cc2)cc1,50.9% (inactive)
2,CCOC(=O)Oc1c(OC)cc(C(=O)c2ccc(OC)c(O)c2OC)cc1OC,22.8% (inactive)
3,CCCCOc1ccc(/C(C)=N/Nc2cc(C)nc3ccc(Br)cc23)cc1,80.3% (inactive)
4,O=[N+]([O-])c1cc(Br)c2cccc3c2c1CC3,96.2% (inactive)
5,CC(Oc1ccc(C(=O)O)cc1C(F)(F)F)c1ccc(Oc2ccccc2)cn1 (centres undefined),108% (inactive)
6,CCN1CCN(CCNc2nccc(-c3c(-c4cccc(OC)c4)nc4occn34)n2)S1(=O)=O,96.9% (inactive)
7,Cn1c2ccccc2c2c3c(c4c5ccccc5n(C)c4c21)C(=O)OC3,90.6% (inactive)
8,COc1cc2c(cc1OC)C(=O)/C(=C/c1cc(C)c(O)c(C)c1)S2,38.4% (inactive)
9,O=C(/C=C/c1ccc(F)cc1)c1ccc(NC(=O)N2CCN(c3cc4c(cc3F)c(=O)c(C(=O)O)cn4C3CC3)CC2)cc1,96.6% (inactive)
10,O=C1c2ccc3c4c(ccc(c24)C(=O)N1CCCNCc1ccccc1Cl)C(=O)N(CCCNCc1ccccc1Cl)C3=O,-37.7% (active)
11,Cc1cccc(NC(=O)Nc2ccc(-n3cnc4cc(-c5ccc(O)cc5)ccc43)cc2)c1,31.2% (inactive)
12,c1ccc(-c2cn3c(ccc4ccccc43)n2)cc1,72.2% (inactive)
13,COc1cc2oc(-c3cccc(C(=O)Nc4ccccc4)c3)cc(=O)c2c(O)c1OC,71% (inactive)
14,Cc1ccc(/C=N/NC(=O)CSc2nc3ccccc3c(=O)n2Cc2ccc(S(N)(=O)=O)cc2)cc1,89.3% (inactive)
